Laboratory results reported in PubChem BioAssay (NCATS).
Inconclusive results are not listed. Where a call stands in place of a potency, no number is given. Active and inactive are the calls of the source. Calls follow the shape of the full dose curve.

Assay: A High-Content qHTS Against Drug Library for the Identification of Small Molecules that Inhibit DYT1 Early Onset Primary Dystonia-Associated Cell Pathology (AID 1645839)
Details: HEK293 Flp-In EGFP-delE TorsinA, punctate imaging, 48 h; series mostly up to 46.1 µM
How it was run: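 Flp-In T-REx 293 cells with tetracycline-inducible EGFP-delE hTOR1A (WT EGFP-hTOR1A as reference), 800 cells/well; compound added with tetracycline, 48 h at 37 C. Fixed, permeabilized cells imaged; %pathology (punctate TorsinA) primary, cell count counterscreen.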
Potency is read from the fitted curve at half-maximal effect.

Compound | Potency
CCC(C(=O)O)c1ccc(N2Cc3ccccc3C2=O)cc1 (stereo not given) | inactive
O=C(O)c1ccccc1NCCc1ccccc1 | inactive
Nc1ccccc1N | 35.5 µM (active)
O=C(O)c1c(O)c(-c2ccccc2)nc2ccccc12 | inactive
CCOCCOC(=O)/C=C/c1ccc(OC)cc1 | inactive
